# Bioassay records from PubChem.
# Rows were chosen to be rich in hits. Some 1.4% of all compounds tested hit in one or more screens of this group.
# eLon inh: inhibitors of E. coli Lon protease; 360,000 tested, 0.42% active; P0A9M0; inhibition, % at 7.94 µM; purified E. coli Lon protease, fluorescence polarization; AID 602123; in the data active means inhibition above about 13%, passing the limit was not always enough;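 further: 0% = enzyme with probe and DMSO and 100% = no enzyme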
# MCL1 BIM primary: inhibitors of human MCL1 binding to BIM-BH3 peptide. Q07820. GST-MCL1 / FITC-Bim-BH3 fluorescence polarization. inhibition, % at 10.9 µM. 320,000 tested, 0.68% active;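 active means inhibition above the mean inhibition of all tested compounds plus 3 SD, set per campaign, cut at about 40% in these data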;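 further: 0% = DMSO wells and 100% = unlabeled Bim-BH3 peptide control; higher means more loss of mP so more displacement of Bim peptide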
# MEX-5 binding: C. elegans MEX-5 TCR-2 RNA binding activity; Q9XUB2; MEX-5/FITC-TCR2 RNA binding, fluorescence polarization; hits give low values; activity score (negative = inhibition of binding), % at 10 µM; 300,000 tested, 0.38% active; AID 1832;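 active means inhibition past about -25% in most replicates, and total fluorescence under double the plate's negative control median, limit read from the data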;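 further: 0% = DMSO and -100% = 5 µM competing unlabeled TCR2 RNA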
# GLD-1 RNA inh: GLD-1-TGE RNA interaction inhibition (C. elegans) | 320,000 tested, 0.44% active | purified GLD-1 + fluorescein TGE RNA, fluorescence polarization | inhibition, % at 5.96 µM;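 active means percent inhibition above a per-plate cutoff, the plate mean of test compounds plus 3 SD, cut at about 30% in these data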;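 further: 0% = DMSO wells with GLD-1 and probe and 100% = wells lacking GLD-1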
# Target sequence (Q17339 whole entry, looked up): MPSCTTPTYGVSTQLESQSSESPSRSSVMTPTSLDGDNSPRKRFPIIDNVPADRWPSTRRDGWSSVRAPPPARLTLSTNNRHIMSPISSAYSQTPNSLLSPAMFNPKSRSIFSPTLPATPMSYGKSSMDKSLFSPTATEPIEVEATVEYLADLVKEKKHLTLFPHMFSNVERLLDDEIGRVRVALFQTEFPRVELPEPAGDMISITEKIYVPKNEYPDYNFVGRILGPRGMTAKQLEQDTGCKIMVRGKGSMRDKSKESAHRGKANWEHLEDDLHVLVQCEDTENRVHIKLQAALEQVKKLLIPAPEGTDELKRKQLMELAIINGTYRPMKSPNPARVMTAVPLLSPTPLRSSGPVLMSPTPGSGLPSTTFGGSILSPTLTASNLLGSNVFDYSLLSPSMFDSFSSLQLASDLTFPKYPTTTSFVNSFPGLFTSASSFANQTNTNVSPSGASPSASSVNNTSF
# Bcl-xL primary: inhibitors of human Bcl-xL; Q07817; GST-Bcl-xL / FITC-Bim BH3 peptide fluorescence polarization; inhibition, % at 10.9 µM; 320,000 tested, 0.7% active;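 active means inhibition above the mean of all tested compounds plus 3 SD, cutoff set per campaign, cut at about 30% in these data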;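 further: 0% = DMSO wells and 100% = unlabeled Bim-BH3 peptide competitor; inhibitors lower millipolarization by displacing the labeled peptide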
# BCLXL inh confirm: counter-screen for MCL1 inhibitors: confirmation of human Bcl-xL inhibitors | shares compounds with MCL1 BIM primary | GST-Bcl-xL / FITC-Bim BH3 peptide FP binding | AID 2166 | 1,700 tested, 54% active | inhibition, % at 10.9 µM;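 active means inhibition above a cutoff equal to the mean inhibition of all tested compounds plus 3 SD, cut at about 30% in these data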;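 further: 0% = DMSO wells and 100% = unlabeled Bim BH3 control peptide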
# MCL1 inh confirm: MCL1-BIM-BH3 interaction inhibition, confirmation. shares compounds with MCL1 BIM primary. GST-MCL1 / FITC-Bim-BH3 fluorescence polarization. inhibition, % at 10.9 µM. 1,700 tested, 61% active;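 active means inhibition above the average of all tested compounds plus 3 SD, cut at about 40% in these data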;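 further: 0% = DMSO wells and 100% = unlabeled Bim-BH3 control peptide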
# GLD-1 TGE cf: confirmation of C. elegans GLD-1 TGE RNA binding inhibitors; shares compounds with GLD-1 RNA inh; GLD-1/FL-TGE RNA fluorescence polarization, biochemical; inhibition, % at 5.96 µM; 550 tested, 10% active; AID 2459;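 active means average inhibition across triplicates above the hit cutoff set in the primary screen, cut at about 32% in these data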;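 further: 0% = GLD-1 with RNA probe and DMSO and 100% = wells lacking GLD-1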
# eLon confirm: E. coli Lon inhibition confirmation. 1,400 tested, 31% active. inhibition, % at 7.94 µM. shares compounds with eLon inh. purified E. coli Lon, fluorescence polarization; in the data active means inhibition above about 16%;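 further: 0% = enzyme with probe and DMSO and 100% = no enzyme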
# * = called active by the depositor; · = no result given; + = active, no number.
SMILES,eLon inh,MCL1 BIM primary,MEX-5 binding,GLD-1 RNA inh,Bcl-xL primary,eLon confirm,others
C/C(=N\N1CCN(C)CC1)c1c(O)n(Cc2ccccc2)c(=O)[nH]c1=O,-0.5,-1.2,0.8,2.0,0.7,·,
Cc1ccccc1C(=O)N1CC1C (centres undefined),0.0,·,·,·,·,·,
CCN(CC)CCN1Cc2ccccc2C1=N,-3.2,36.1,1.7,35.9*,32.3*,·,GLD-1 TGE cf=-3.5
O=[N+]([O-])c1ccc(N2CCOCC2)c2cccnc12,-2.4,2.5,1.8,1.7,8.3,·,
CC1(C)CN(S(=O)(=O)OCC(Cl)(Cl)Cl)C(=O)N1,4.0,3.1,0.8,7.0,2.1,·,
O=C(c1cc(S(=O)(=O)N2CCC3(CC2)OCCO3)ccc1F)N1CCC2(CC1)OCCO2,-9.6,-2.8,0.5,-0.5,-1.9,·,
CCCC1(CC(C)C)C(=O)NC(=S)NC1=O,-8.7,·,·,·,·,·,
COC(=O)CCCCC1SCC(NC(=O)c2ccccc2)C1Cl (centres undefined),-1.1,45.6*,2.9,38.0*,48.2*,·,GLD-1 TGE cf=18.6
CNC(=O)Oc1cccc(-c2cn3cc(OC(=O)NC)ccc3n2)c1,34.8*,19.6,·,41.8*,22.3,3.6,GLD-1 TGE cf=13.1
CCN(CC)C(=O)c1ccc(NC(=O)C2=C(C)OCCS2)cc1,9.4,-0.1,4.1,2.9,7.8,·,
N#Cc1ccc(/C=C/C(=O)O)cc1,-1.2,3.9,·,55.1*,5.5,·,GLD-1 TGE cf=0.2
O=[N+]([O-])c1ccc(N2CCOCC2)c2c1no[n+]2[O-],28.9*,·,·,·,·,4.0,
Oc1cc(Cl)c(Cl)c(Cl)c1Cl,48.9*,·,·,·,·,-12.4,
CCOc1cccc(=NC2CCCCC2)c2c(C)n(C)c(C)c12,89.8*,13.8,-5.2,-9.3,17.9,0.1,
O=c1[nH]c(=S)n(Cc2ccc(F)cc2)c(O)c1/C=N/N1CCCCCC1,-11.2,5.4,-4.1,-2.0,2.5,·,
Cc1ccc(OCC(=O)N2CCCC(N3CCN(c4ccc(F)cc4)CC3)C2)cc1 (centres undefined),-8.1,6.2,-1.0,-0.6,9.1,·,
COc1ccc(OCC(=O)N2CCCC(N3CCN(c4ccccc4C)CC3)C2)cc1 (centres undefined),134.3*,-2.0,0.7,-2.8,2.0,-3.9,
CCC(=NCCC(c1ccccc1)c1ccccc1)c1c(O)[nH]c(=O)[nH]c1=O,-1.7,-3.7,0.3,-0.3,-0.9,·,
O=c1oc2ccccc2c(O)c1[C@H]1c2ccc(O)cc2Oc2c1c(=O)oc1ccccc21,18.3*,4.8,-2.4,2.5,8.4,16.8*,
CCC(=NC(C)c1ccccc1)c1c(O)[nH]c(=O)[nH]c1=O (centres undefined),21.3*,1.7,-0.4,0.3,0.4,5.9,
C[n+]1c(-c2ccccc2)c2cc(N)ccc2c2ccc(N)cc21,154.1*,+,-90.3*,135.5*,155.5*,76.0*,BCLXL inh confirm=188.6*;MCL1 inh confirm=+
COc1cccc2c1C(=O)c1c(O)c3c(c(O)c1C2=O)CC(O)(C(C)=NO)CC3OC1CC(N)C(O)C(C)O1 (centres undefined),+,·,·,·,·,+,
N#C/C(=C\c1ccc(O)cc1)C(=O)O,-6.1,·,·,·,·,·,
COC(=O)COc1ccc(/C=C2\C(=O)NC(=S)N(c3ccc(C)cc3)C2=O)cc1OC,-4.5,9.7,-1.2,2.1,0.1,·,
